Measured values from PMC5540273 (PLoS ONE, 2017).

Experiments:
Settings in all cases: concentration: 1 μM, replicates: in singlicate; n = 1
[1] = tested on: INSRR
[2] = tested on: INSR
[3] = tested on: IRAK1
[4] = tested on: IRAK3
[5] = tested on: IRAK4
[6] = tested on: ITK
[7] = tested on: JAK1(JH1domain-catalytic)
[8] = tested on: JAK1(JH2domain-pseudokinase)
[9] = tested on: JAK2(JH1domain-catalytic)
[10] = tested on: JAK3(JH1domain-catalytic)
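Also: KINOMEscan kinase panel screen.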

Cl.Fc1ccccc1COc1ccc(Nc2ncnc3ccc(-c4nnc(C(F)(F)F)o4)cc23)cc1Cl [GW424170]
%Inh [1]: 0% | %Inh [2]: 0% | %Inh [3]: 0% | %Inh [4]: 0% | %Inh [5]: 0% | %Inh [6]: 4% | %Inh [7]: 7% | %Inh [8]: 0% | %Inh [9]: 6% | %Inh [10]: 0%

N#Cc1ccc(Oc2ccc(Nc3ncnc4cc[nH]c34)cc2Cl)cc1
%Inh [1]: 0% | %Inh [2]: 0% | %Inh [3]: 16% | %Inh [4]: 3% | %Inh [5]: 13% | %Inh [6]: 9% | %Inh [7]: 12% | %Inh [8]: 25% | %Inh [9]: 19% | %Inh [10]: 4%

COc1ccc(NC(=O)Nc2ccc(C)c(-c3ccc(C(=O)Nc4ccncc4)cc3)c2)cc1 [GSK1398475]
%Inh [1]: 0% | %Inh [2]: 30% | %Inh [3]: 0% | %Inh [4]: 0% | %Inh [5]: 0% | %Inh [6]: 9% | %Inh [7]: 11% | %Inh [8]: 0% | %Inh [9]: 0% | %Inh [10]: 0%

COc1ccc(NC(=O)c2ccc(-c3cc(-c4nnc(C)o4)ccc3C)cc2)cc1 [GW595885]
%Inh [1]: 0% | %Inh [2]: 0% | %Inh [3]: 37% | %Inh [4]: 0% | %Inh [5]: 16% | %Inh [6]: 6% | %Inh [7]: 9% | %Inh [8]: 0% | %Inh [9]: 12% | %Inh [10]: 0%

Clc1cc(Nc2ncnc3cc[nH]c23)ccc1OCc1ccccn1
%Inh [1]: 0% | %Inh [2]: 3% | %Inh [3]: 6% | %Inh [4]: 19% | %Inh [5]: 2% | %Inh [6]: 0% | %Inh [7]: 3% | %Inh [8]: 35% | %Inh [9]: 16% | %Inh [10]: 0%

c1ccc(-c2ccc3c(-c4ccnc(Nc5ccc6c(c5)OCCO6)n4)cnn3n2)cc1 [GW818941]
%Inh [1]: 11% | %Inh [2]: 3% | %Inh [3]: 8% | %Inh [4]: 42% | %Inh [5]: 6% | %Inh [6]: 9% | %Inh [7]: 14% | %Inh [8]: 0% | %Inh [9]: 11% | %Inh [10]: 0%

CCCc1ccc(S(=O)(=O)NC2CCN(c3ccnc(Nc4ccc(OC)cc4)n3)C2)cc1 (stereo not drawn) [GSK1379737]
%Inh [1]: 0% | %Inh [2]: 0% | %Inh [3]: 39% | %Inh [4]: 0% | %Inh [5]: 24% | %Inh [6]: 14% | %Inh [7]: 34% | %Inh [8]: 0% | %Inh [9]: 73% | %Inh [10]: 0%

CCn1c(-c2ccncc2)nc2cnccc21 [SB-735216]
%Inh [1]: 0% | %Inh [2]: 7% | %Inh [3]: 6% | %Inh [4]: 0% | %Inh [5]: 17% | %Inh [6]: 0% | %Inh [7]: 15% | %Inh [8]: 12% | %Inh [9]: 10% | %Inh [10]: 0%

COC(=O)c1c(-c2ccccc2)c2cc(Cl)ccc2c(=O)n1Cc1ccc(S(C)(=O)=O)cc1
%Inh [1]: 0% | %Inh [2]: 5% | %Inh [3]: 11% | %Inh [4]: 19% | %Inh [5]: 9% | %Inh [6]: 21% | %Inh [7]: 0% | %Inh [8]: 0% | %Inh [9]: 5% | %Inh [10]: 4%

COc1ccc(-c2oc3ncnc(N)c3c2-c2ccc(OC)cc2)cc1 [SB-589132]
%Inh [1]: 0% | %Inh [2]: 0% | %Inh [3]: 56% | %Inh [4]: 15% | %Inh [5]: 58% | %Inh [6]: 19% | %Inh [7]: 25% | %Inh [8]: 31% | %Inh [9]: 1% | %Inh [10]: 19%

COc1cc2ncnc(Nc3ccc(OCc4ccccc4Br)c(Cl)c3)c2cc1OC.Cl [GI261590]
%Inh [1]: 0% | %Inh [2]: 0% | %Inh [3]: 32% | %Inh [4]: 13% | %Inh [5]: 18% | %Inh [6]: 12% | %Inh [7]: 17% | %Inh [8]: 0% | %Inh [9]: 0% | %Inh [10]: 0%

COC(=O)c1cccc(NC(=O)NCCNc2ccnc(Nc3ccc(F)cc3)n2)c1 [GSK1379883]
%Inh [1]: 0% | %Inh [2]: 0% | %Inh [3]: 13% | %Inh [4]: 0% | %Inh [5]: 4% | %Inh [6]: 11% | %Inh [7]: 30% | %Inh [8]: 0% | %Inh [9]: 1% | %Inh [10]: 0%

Cl.Cn1ccc(-c2cccc(Nc3ccnc4cc(-c5nccs5)ccc34)c2)n1 [GW525701]
%Inh [1]: 0% | %Inh [2]: 0% | %Inh [3]: 41% | %Inh [4]: 0% | %Inh [5]: 15% | %Inh [6]: 7% | %Inh [7]: 18% | %Inh [8]: 0% | %Inh [9]: 0% | %Inh [10]: 0%

Cl.c1ccc(Cn2ccc3cc(Nc4ncnc5ccccc45)ccc32)cc1 [GW275568]
%Inh [1]: 0% | %Inh [2]: 12% | %Inh [3]: 0% | %Inh [4]: 0% | %Inh [5]: 0% | %Inh [6]: 12% | %Inh [7]: 18% | %Inh [8]: 10% | %Inh [9]: 100% | %Inh [10]: 0%

Oc1ccc2ncnc(Nc3ccc(OCc4ccccc4)cc3)c2c1 [GI262866]
%Inh [1]: 18% | %Inh [2]: 0% | %Inh [3]: 0% | %Inh [4]: 0% | %Inh [5]: 5% | %Inh [6]: 4% | %Inh [7]: 12% | %Inh [8]: 0% | %Inh [9]: 0% | %Inh [10]: 0%

Fc1ccc(-c2ncn(CCCNCc3ccccc3)c2-c2ccncc2)cc1
%Inh [1]: 5% | %Inh [2]: 0% | %Inh [3]: 24% | %Inh [4]: 9% | %Inh [5]: 19% | %Inh [6]: 21% | %Inh [7]: 0% | %Inh [8]: 24% | %Inh [9]: 36% | %Inh [10]: 8%

CC(C)(C)OC(=O)NC1CCCN(c2cc(-c3ccc4c(N)n[nH]c4c3)nc(N)n2)C1 (stereo not drawn) [GSK2286096]
%Inh [1]: 0% | %Inh [2]: 0% | %Inh [3]: 0% | %Inh [4]: 0% | %Inh [5]: 8% | %Inh [6]: 6% | %Inh [7]: 6% | %Inh [8]: 15% | %Inh [9]: 0% | %Inh [10]: 0%

CSc1nn2c(=O)cc(N3CCOCC3)nc2n1Cc1cccc(Cl)c1Cl [GSK2347225]
%Inh [1]: 0% | %Inh [2]: 17% | %Inh [3]: 0% | %Inh [4]: 0% | %Inh [5]: 0% | %Inh [6]: 13% | %Inh [7]: 24% | %Inh [8]: 0% | %Inh [9]: 18% | %Inh [10]: 0%

Fc1cccc(COc2ccc(Nc3ncnc4sc(-c5ccc[nH]5)cc34)cc2Cl)c1 [GW707818]
%Inh [1]: 0% | %Inh [2]: 13% | %Inh [3]: 20% | %Inh [4]: 0% | %Inh [5]: 0% | %Inh [6]: 0% | %Inh [7]: 18% | %Inh [8]: 4% | %Inh [9]: 100% | %Inh [10]: 0%

CNc1nccc(-c2c(-c3ccc(F)cc3)ncn2C2CCN(C)CC2)n1 [SB-222903]
%Inh [1]: 0% | %Inh [2]: 5% | %Inh [3]: 0% | %Inh [4]: 0% | %Inh [5]: 0% | %Inh [6]: 5% | %Inh [7]: 24% | %Inh [8]: 5% | %Inh [9]: 5% | %Inh [10]: 0%

Cc1ccc(C)c(NC(=O)NCCNc2ccnc(Nc3ccc(F)cc3)n2)c1 [GSK1379878]
%Inh [1]: 0% | %Inh [2]: 0% | %Inh [3]: 0% | %Inh [4]: 0% | %Inh [5]: 0% | %Inh [6]: 0% | %Inh [7]: 0% | %Inh [8]: 0% | %Inh [9]: 1% | %Inh [10]: 0%
